Where “and” joins values, the source holds several entries; their conditions need not be identical. Equal entries are not always repeated. Calls of active or inactive are those of the source.

Assay [1] deals with Human papillomavirus type 1a protein E7 (residues 44-93). The assay can be described thus: small molecules binding HPV E7 44-93 – biochemical, small-molecule microarray, residues 44-93, 635 nm fluorescence, primary screen (AID 1108).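 Note: E7 fragment applied at 1 µg/mL in TBST for 1 h at 4 C; score combines spot fluorescence with its signal to noise ratio.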 To be noted: fluorescence 635 nm, higher = more signal.
A short description of assay [2]: hepatitis C replication reporter changes, two-sided – Huh7 cells, luciferase reporter, HCV replication inhibitor project, primary screen (AID 1109).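 Note: huh7 hepatoma cells harbouring a luciferase neomycin HCV replicon reporter; luciferase luminescence as measure of HCV replicon replication; test concentration not given here.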 The following applies: Huh7 HCV replicon luciferase reporter, 48 h; higher = more signal.
In assay [3] the target is Left-right determination factor 2 (Homo sapiens) (UniProt O00292). Put plainly: small molecules binding LEFTY2 protein – biochemical, small-molecule microarray, 635 nm fluorescence scan, primary screen (AID 1110). To be noted: higher = more signal.
Chain of Left-right determination factor 2 (Homo sapiens) (O00292 whole entry, looked up): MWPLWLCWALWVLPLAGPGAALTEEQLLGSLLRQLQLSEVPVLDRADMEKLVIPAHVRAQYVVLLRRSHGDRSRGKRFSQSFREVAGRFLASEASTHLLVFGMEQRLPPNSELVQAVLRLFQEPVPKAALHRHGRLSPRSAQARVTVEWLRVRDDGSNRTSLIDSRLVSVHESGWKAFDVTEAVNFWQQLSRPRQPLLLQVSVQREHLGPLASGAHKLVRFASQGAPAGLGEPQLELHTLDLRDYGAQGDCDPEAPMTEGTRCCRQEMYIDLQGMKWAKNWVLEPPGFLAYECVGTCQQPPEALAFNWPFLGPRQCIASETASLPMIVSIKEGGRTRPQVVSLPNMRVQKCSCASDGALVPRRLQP
Assay [4] has as its target Calmodulin-1 (Homo sapiens) (UniProt P0DP23). Put plainly: small molecules binding calmodulin-1 with EGTA – biochemical, small-molecule microarray, Cy5-labelled CALM1, profiling panel (AID 1111).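 Note: labelled calmodulin applied in Tris saline Tween buffer holding calcium plus EGTA and DTT.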 To be noted: Cy5-CALM1 binding fluorescence, higher = more signal.
Assay [5] shares this target. Put plainly: small molecules binding Ca-loaded calmodulin-1 – biochemical, small-molecule microarray, Cy5-labelled CALM1, plus calcium, artefact control for SMM control-protein annotation, profiling panel (AID 1112).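 Note: score merges spot fluorescence with signal to noise from triplicate slides.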 The following applies: Cy5-CALM1 binding fluorescence, higher = more signal.
Assay [6] is described as follows: probe aWnt5a binding to arrayed compounds – biochemical, biotinylated probe, 635/667 nm fluorescence, primary screen (AID 1113).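 Note: score merges 667 nm fluorescence intensity with signal-to-noise per printed feature.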 The following applies: small-molecule microarray, higher = more signal.
Assay [7] is described as follows: probe aShh binding to arrayed compounds – biochemical, biotinylated probe, 635/667 nm fluorescence, primary screen (AID 1114).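 Note: probe is biotin-labelled aShh protein from a stem cell growth factor screen; measures binding of labelled protein to compounds printed on the slide; score merges feature fluorescence at 667 nm with signal-to-noise.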 The following applies: small-molecule microarray, higher = more signal.
Assay [8] can be described thus: probe aNog binding to arrayed compounds – biochemical, biotinylated probe, 635/667 nm fluorescence, primary screen (AID 1115).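 Note: probe is biotinylated aNog protein used at 0.15 µg/mL for 1 h at 4 C; z-score combines 667 nm fluorescence of each spot with its signal to noise.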 The following applies: small-molecule microarray, higher = more signal.
Assay [9] deals with Torsin-1A-interacting protein 1 (Homo sapiens) (UniProt Q5JTV8). The assay can be described thus: compound microarray binding of lysate hLAP1 – cell lysate, small-molecule microarray, COS7 lysate, 635/667 nm fluorescence, primary screen (AID 1116). To be noted: 635 nm fluorescence, higher = more signal.
Chain of Torsin-1A-interacting protein 1 (Homo sapiens) (Q5JTV8 whole entry, looked up): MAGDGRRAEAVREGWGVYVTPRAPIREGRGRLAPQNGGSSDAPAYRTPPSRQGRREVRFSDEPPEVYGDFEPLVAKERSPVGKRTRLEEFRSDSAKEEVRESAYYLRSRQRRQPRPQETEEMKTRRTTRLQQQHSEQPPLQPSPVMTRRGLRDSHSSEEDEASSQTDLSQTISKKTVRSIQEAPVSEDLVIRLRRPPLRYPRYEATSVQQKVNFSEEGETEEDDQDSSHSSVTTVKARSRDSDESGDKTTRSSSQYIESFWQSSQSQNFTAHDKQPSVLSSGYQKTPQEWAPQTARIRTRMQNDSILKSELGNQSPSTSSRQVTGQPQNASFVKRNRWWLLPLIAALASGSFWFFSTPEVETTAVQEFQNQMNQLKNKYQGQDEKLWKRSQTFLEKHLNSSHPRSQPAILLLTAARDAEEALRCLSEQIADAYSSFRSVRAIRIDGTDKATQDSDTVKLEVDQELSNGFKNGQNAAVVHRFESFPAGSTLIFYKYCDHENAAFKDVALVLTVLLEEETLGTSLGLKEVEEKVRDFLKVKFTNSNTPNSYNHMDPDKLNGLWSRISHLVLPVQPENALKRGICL
Assay [10] concerns the target Alpha-bungarotoxin (Bungarus multicinctus) (UniProt P60615). The assay can be described thus: compounds binding labelled alpha-BTX control protein – biochemical, small-molecule microarray, Alexa647 label, 635/667 nm fluorescence, artefact control for SMM control protein annotation, profiling panel (AID 1117). The following applies: alpha-BTX-A647 binding fluorescence, higher = more signal.

The target in assay [11] is Albumin (Bos taurus) (UniProt P02769). The assay can be described thus: compounds binding labelled BSA control protein – biochemical, small-molecule microarray, Alexa647 label, 635/667 nm fluorescence, artefact control for SMM control protein annotation, profiling panel (AID 1118).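 Note: score merges 667 nm emission intensity and signal-to-noise per printed compound spot.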 The following applies: BSA-A647 binding, fluorescence 635 nm, higher = more signal.
Chain of Albumin (Bos taurus) (P02769 whole entry, looked up): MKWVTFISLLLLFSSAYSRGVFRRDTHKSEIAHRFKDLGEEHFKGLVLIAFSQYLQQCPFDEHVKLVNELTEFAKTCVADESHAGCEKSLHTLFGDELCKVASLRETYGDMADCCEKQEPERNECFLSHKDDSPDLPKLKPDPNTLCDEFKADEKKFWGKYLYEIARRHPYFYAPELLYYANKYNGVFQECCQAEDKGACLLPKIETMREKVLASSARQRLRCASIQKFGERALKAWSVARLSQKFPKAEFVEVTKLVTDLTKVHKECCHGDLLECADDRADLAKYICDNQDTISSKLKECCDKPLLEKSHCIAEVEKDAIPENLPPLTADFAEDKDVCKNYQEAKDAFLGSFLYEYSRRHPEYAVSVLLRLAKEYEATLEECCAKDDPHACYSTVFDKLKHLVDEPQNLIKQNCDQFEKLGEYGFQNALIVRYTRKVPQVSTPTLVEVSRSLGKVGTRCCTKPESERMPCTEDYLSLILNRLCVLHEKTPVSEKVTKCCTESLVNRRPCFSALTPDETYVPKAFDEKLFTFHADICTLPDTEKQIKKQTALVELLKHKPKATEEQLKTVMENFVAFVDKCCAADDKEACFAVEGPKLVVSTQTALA
A short description of assay [12]: probe aXIP binding to arrayed compounds – biochemical, NeuroSMM set, 635/667 nm fluorescence, primary screen (AID 1119).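 Note: probe is the protein aXip251-270 applied at 1 µg/mL to compound-printed slides; binding of probe to printed compounds measured as 667 nm fluorescence plus signal to noise.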 To be noted: small-molecule microarray, higher = more signal, called active from +8 up or from −8 down.
Assay [13] is described as follows: probe aNOTCH3 binding on compound microarray – biochemical, small-molecule microarray, 635/667 nm fluorescence, primary screen (AID 1120).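 Note: probe is a biotin-tagged antibody raised against NOTCH3 rather than NOTCH3 protein; score merges spot fluorescence near 667 nm with spot signal to noise.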 To be noted: higher = more signal.
Assay [14] in a line: probe aNOTCH2 binding on compound microarray – biochemical, small-molecule microarray, 635/667 nm fluorescence, primary screen (AID 1121).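 Note: score merges feature fluorescence read at 667 nm with its signal to noise.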 The following applies: higher = more signal.
Assay [15] concerns the target Carbonic anhydrase 2 (Homo sapiens) (UniProt P00918). Put plainly: compounds binding carbonic anhydrase 2 – biochemical, small-molecule microarray, Alexa647-labelled CAII, profiling panel (AID 1122). To be noted: CAII-A647 binding fluorescence, higher = more signal.
The nature of assay [16]: COS7 lysate on small-molecule microarray, probe aHis, 635 nm (AID 1123).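 Note: z-score combines 667nm fluorescence intensity with signal-to-noise per printed compound spot.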 The following applies: COS7 cell lysate, fluorescence, higher = more signal.
Assay [17] in a line: probe aLAP1 signal on lysate-treated microarray – cell lysate, small-molecule microarray, COS7 lysate, primary screen (AID 1124).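 Note: lysate comes from COS7 cells expressing LAP1 and is applied at 0.3 µg/mL; score merges spot fluorescence near 667 nm with signal-to-noise over triplicate slides.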 To be noted: probe aLAP1, fluorescence, higher = more signal.
Assay [18] has as its system Sam68 (KHDRBS1). Put plainly: compounds binding KHDRBS1 protein – biochemical, small-molecule microarray, 635 nm fluorescence, primary screen (AID 1125).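 Note: score merges 667 nm channel intensity with signal to noise over triplicate slides.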 The following applies: higher = more signal.
Assay [19] concerns Chordin-like protein 2 (CHRDL2). Put plainly: compounds binding chordin-like 2 – biochemical, small-molecule microarray, 635 nm fluorescence, primary screen (AID 1126).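 Note: printed compound slides probed with Chrdl2 protein at 4 µg/mL for 1 h at 4 C; score merges 667 nm emission intensity with signal to noise over three replicate slides.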 The following applies: fluorescence 635 nm, higher = more signal.
The target of assay [20] is Concanavalin-A (Canavalia ensiformis) (UniProt P02866). The assay can be described thus: compounds binding concanavalin A lectin – biochemical, small-molecule microarray, Alexa647 label, 635 nm, artefact control for SMM control protein annotation, primary screen (AID 1127).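 Note: z combines 667 nm emission intensity with signal-to-noise across three replicate slides.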 The following applies: ConA-A647 binding fluorescence, higher = more signal.
Chain of Concanavalin-A (Canavalia ensiformis) (P02866 whole entry, looked up): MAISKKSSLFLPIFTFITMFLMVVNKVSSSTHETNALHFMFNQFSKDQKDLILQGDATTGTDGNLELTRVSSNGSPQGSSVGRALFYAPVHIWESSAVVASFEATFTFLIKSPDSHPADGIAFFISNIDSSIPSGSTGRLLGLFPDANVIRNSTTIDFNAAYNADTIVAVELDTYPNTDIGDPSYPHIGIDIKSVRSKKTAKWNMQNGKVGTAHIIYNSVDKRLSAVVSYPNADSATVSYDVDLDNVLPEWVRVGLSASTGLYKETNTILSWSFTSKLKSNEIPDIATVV

Chain of Alpha-bungarotoxin (Bungarus multicinctus) (P60615 whole entry, looked up): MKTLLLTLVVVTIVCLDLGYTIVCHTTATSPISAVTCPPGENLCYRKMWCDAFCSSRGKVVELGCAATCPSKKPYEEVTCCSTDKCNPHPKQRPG

As to `CC(CO)N1C(=O)[C@@H]2C3C(=O)OCCC=C[C@H]3OC23C=CCN(c2ccc4ccccc4c2)C(=O)[C@@H]13` (stereo not given in full), the composite z-score was 1.24 and -0.698 in [1]; -1.21 and 0.0157 in assay [3]; -0.482 and -1.21 in assay [4]; 0.0293 and -1.1 in assay [5]; -0.203 and -0.183 in assay [6]; 0.0141 and -0.824 in [7]. In addition, the composite z-score in assay [8] was 0.304 and -0.61; in [9], 2.61 and 1.05; in assay [10], -0.69 and -0.343; in assay [11], -0.452 and 0.947; in assay [13], -0.1 and -0.498; in assay [14], -0.14 and -0.299. Also, the composite z-score in [15] was 0.838 and 0.84; in assay [16] it was 0.506 and 0.368; in [17], 0.697 and 0.476; in assay [18], 0.31 and -0.264; in [19], -0.937 and -1.09; in assay [20], 0.0026 and -0.279. Also, in assay [2], the z-score is -0.466 and -0.213. Besides, in assay [12], the composite Z-score was -0.862 (inactive) and 0.322 (inactive).

With `C[C@@H]1CC[C@H]2C(=O)N3[C@@H](CC[C@@H](C)[C@@H]3c3ccc(-c4ccco4)cc3)C(=O)N2[C@H]1c1ccc(-c2ccco2)cc1`, the composite z-score is -0.496 and 0.292 in assay [1]; 0.714 and 1.31 in assay [3]; 1.07 and -0.328 in [4]; -0.355 and -1.5 in [5]; -0.113 and 0.0579 in [6]; 0.166 and -0.0626 in assay [7]. For the same molecule, the composite z-score was 0.274 and 0.223 in assay [8]; 1.07 and 0.704 in [9]; 1.92 and 3.43 in assay [10]; 0.346 and -0.391 in assay [11]; 0.116 and 0.385 in [13]; 0.0079 and 0.0312 in assay [14]. In addition, the composite z-score in assay [15] is 0.688 and 0.645; in assay [16], 1.12 and 0.0336; in [17] it was 0.412 and -0.258; in [18], 1.3 and 1.1; in assay [19], 1.05 and 1.57; in [20], 1.11 and 1.16. Moreover, the z-score in assay [2] is -0.207 and -0.734. In addition, in [12], the composite Z-score is 0.705 (inactive) and 1.24 (inactive).

Regarding `CC(CO)N1C(=O)[C@@H]2C3C(=O)OCCC=C[C@H]3OC23C=CCN(CCN2CCOCC2)C(=O)[C@@H]13` (stereo not given in full), the composite z-score in assay [1] was -1.05 and 0.497; in assay [3], -0.346 and 0.398; in assay [4], -0.0612 and -0.561; in assay [5], -0.75 and -1.03; in assay [6], -0.0981 and -0.13; in [7], 0.0278 and 0.214. The composite z-score in assay [8] was 0.199 and -0.0161; in assay [9], -0.71 and 1.48; in [10], -0.106 and -0.0808; in assay [11], 0.417 and -0.264; in assay [13], -0.225 and 0.604; in [14] it was -0.113 and -0.147. Besides, the composite z-score is 0.819 and 0.787 in assay [15]; -0.144 and 2.41 in [16]; -0.657 and 0.721 in [17]; -0.495 and 1.14 in [18]; -0.184 and -0.565 in assay [19]; 0.116 and 0.686 in assay [20]. In addition, in [2], the z-score was -0.38 and -0.851. The composite Z-score in assay [12] is 0.102 (inactive) and -0.135 (inactive).

For the molecule `C=CCN(CCCCC)C(=O)C1N(CCOCCO)C(=O)C2C(C(=O)O)C3C=CC21O3` (stereo not given), the composite z-score is -1.53 and -0.495 in assay [1]; -2.78 and -1.83 in assay [3]; -0.368 and -0.355 in assay [4]; 1.01 and 1.07 in [5]; -0.276 and -0.328 in assay [6]; 0.0048 and -0.124 in [7]. Further, the composite z-score is -0.149 and -0.201 in assay [8]; -1.04 and 1.94 in assay [9]; -1.16 and -3.11 in assay [10]; 0.92 and -1.47 in assay [11]; -0.496 and -0.461 in assay [13]; -0.195 and -0.189 in assay [14]. For the same molecule, the composite z-score in assay [15] was 0.853 and 0.794; in assay [16] it was -0.568 and 0.294; in assay [17] it was -0.615 and 1.6; in [18], -3.26 and -1; in assay [19], -2.12 and -3.36; in assay [20] it was -1.88 and -1.67. In addition, in assay [2], the z-score was -0.586 and 0.715. Further, the composite Z-score in [12] was 2.54 (inactive) and -0.487 (inactive).

For the origin of these results see PubChem BioAssay.
